Here are results for 40 sequences from the supplement of paper PMC10681739.

The target of this experiment is T1, ETS1 (UniProt P14921).
T1 sequence: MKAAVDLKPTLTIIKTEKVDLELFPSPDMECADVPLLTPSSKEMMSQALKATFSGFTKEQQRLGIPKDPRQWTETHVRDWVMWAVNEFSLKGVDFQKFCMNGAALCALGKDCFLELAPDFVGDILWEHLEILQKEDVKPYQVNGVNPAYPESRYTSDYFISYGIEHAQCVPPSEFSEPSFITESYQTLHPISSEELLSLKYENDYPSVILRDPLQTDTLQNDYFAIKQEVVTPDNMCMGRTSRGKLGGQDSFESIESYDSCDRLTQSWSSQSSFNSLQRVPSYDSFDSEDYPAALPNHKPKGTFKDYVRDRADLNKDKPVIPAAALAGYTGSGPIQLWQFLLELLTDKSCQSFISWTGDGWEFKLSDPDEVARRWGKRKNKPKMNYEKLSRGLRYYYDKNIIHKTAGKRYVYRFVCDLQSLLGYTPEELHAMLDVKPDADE
As to the kind of experiment: TF binding intensity (PBM fluorescence), negative control probe (arbitrary fluorescence units); higher = stronger binding. The protocol:
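gcPBM negative-control 36-bp genomic probes lacking TF binding sites. Each was incubated with recombinant human ETS1 or RUNX1 alone and detected by antibody fluorescence. Values are medians over replicate spots (4 spots for the ETS1-RUNX1 arrays, 3 for the ETS1-ETS1 array). The probes sit in constant array flanks that are not printed.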
“AGACTGCATACTTATAAAGTGGAGTATGCAGATAAT (protein concentration 10 nM)” showed a TF binding intensity of 119. For “TCACTCTCTGGACAGGGCCCTCTGAGCAAGCAACCA (protein concentration 10 nM)” the value was 109; for “GGCAAGCTTATATAGTTTGCTTCATAAAACTCTATT (protein concentration 10 nM)”, 119; for “CTTTCTAAAGAGAAAAGCTCCTTTGTACCACGTGTC (protein concentration 10 nM)”, 103.

“AAACAAAGTAAGCTTTTAAGGACTCTGGTCAGAAAC (protein concentration 10 nM)” returned a TF binding intensity of 101.

On to “TGGAAAATAATATTTCAAGACCATAATATGGCTGCT (protein concentration 10 nM)”, for which the TF binding intensity was 100. On to “TTTTGGATGATGCAAACCGCGCAAAAGCAGCATTCA (protein concentration 1 nM)”, for which the TF binding intensity was 449. Sequence “ACTTAGGTCTCTGTTACCACCATGAAACAATTTAGT (protein concentration 1 nM)” registered a TF binding intensity of 545. In turn, “TTCTAAAGAAATCACAGTCAAATCTACCATTTGCGT (protein concentration 10 nM)” gave a TF binding intensity of 99.5. On to “AGACAGAAAAAGCCACAGCCGAGCGCCCAGCTGTGG (protein concentration 10 nM)”, for which the TF binding intensity stood at 95.8. For “TAAGATCCACTGGCTTGAAATTCTTGCTGCCAGCAC (protein concentration 10 nM)” the value was 130. The sequence “GTTGTTATGCAAGGTTGTGGTTTTTGCAGTCTTTTG (protein concentration 1 nM)” had a TF binding intensity of 498. The sequence “GAAGCAAGGATAATTAACTTCTACCAGTGATCCCCA (protein concentration 10 nM)” returned a TF binding intensity of 124. For “AATAAAGGTGAGGCAGTCCAGAGTATTTCAAAACGG (protein concentration 10 nM)” the value was 116. “GAAAACACTAGCGTGACCTCAACAACTAAGATTAAA (protein concentration 1 nM)” had a TF binding intensity of 490. The sequence “CTGTTGTTTGACTTTAGTCATCTCCTACTTTTATAG (protein concentration 10 nM)” had a TF binding intensity of 137. Regarding “CAGGCTGTGGTTTCCATCATGAACACGTGATCCAGC (protein concentration 10 nM)”, the TF binding intensity stood at 127. For “TGGACTATATCAAGTGTGAACGATCATACTTGTTAT (protein concentration 10 nM)” the value was 124; for “AGGTGCACGATGGGTGGGGAGCTGCTCAGGGCACTG (protein concentration 10 nM)”, 112.

As for “TGGAATCTCATCCAAGCTGGATTTTGCGATCTTTGA (protein concentration 10 nM)”, the TF binding intensity is 104.

“TTTTTAAATTCGGTTTTGTGTTTTATCTTCAATTTC (protein concentration 10 nM)”: the TF binding intensity was 105. In the case of “CAGGCAGCATCTGGGGGTGTGTGGGTTTGGCAAGCT (protein concentration 10 nM)”, the TF binding intensity is 134. In turn, “CTCCTAATTCTGCATGCAACACTCTCCAGAGAGCTG (protein concentration 10 nM)” returned a TF binding intensity of 136. In the case of “TCCTCAGGGACGTGTGAGAACCTGGCTAGGCAAGAG (protein concentration 10 nM)” it was 135.

As for “AGGCCTGTAGCATTTAGCTGGCCTCTGAGGAATAAC (protein concentration 10 nM)”, the TF binding intensity is 101. In turn, “ATAGTACAAGCACTAGTCAAAGCTAGAGGTCACTCT (protein concentration 10 nM)” gave a TF binding intensity of 111. Turning to “TATCTTTATCATGATCCATTAAAGATGACAGAACTA (protein concentration 10 nM)”, the TF binding intensity worked out at 127. Regarding “CAGGCATCTGTCATGCCCAGTAATTAATTGCTCCAA (protein concentration 10 nM)”, the TF binding intensity amounted to 117. On to “CATGAAGAATATAGCATTGTTTTGTATATGTTTTAA (protein concentration 10 nM)”, for which the TF binding intensity stood at 131. “AACTGTGACGTTACATTGCAAGGGCATGAATACAGG (protein concentration 10 nM)” came in with a TF binding intensity of 131. On to “ACATGTCAAAGAGCTTCTTTAAGCAGTAGGTGGTTT (protein concentration 10 nM)”, for which the TF binding intensity amounted to 143. For “AAAGGCATGTAATGAACACTAAAACCCAAGAACCTG (protein concentration 10 nM)”, the TF binding intensity is 114. The sequence “CCGGGCCGCTGCGGGCTCCCCAGCTCCCCACAGATC (protein concentration 10 nM)” gave a TF binding intensity of 147. For “ATTTGGGTTCCAGCCCGCTAGCCTGCCTTTTCTCAT (protein concentration 10 nM)” the value was 92.9; for “CTCTGTTACAAAGCTTCACTTCTTAAGAGAGGGCTG (protein concentration 10 nM)”, 134; for “CTCAGTGCCTGCCTCAGATGTTTAAGTCTGAACATT (protein concentration 10 nM)”, 110. As for “GTTTCTTATAAGCAGAAACACTAACAAAGGACAGCG (protein concentration 10 nM)”, the TF binding intensity was determined as 146. For “CAGAAGTTATAATAATTAATGATATCATTCAGTGTG (protein concentration 10 nM)”, the TF binding intensity was found to be 118. Turning to “TCCAGAAGCAGAGGCTGAGAGAGGGATTCTTGTGCC (protein concentration 10 nM)”, the TF binding intensity was 112. The sequence “GTGAAACCAGGGCACAGGTAGAAATCCCTAGAGCAG (protein concentration 10 nM)” registered a TF binding intensity of 138.
